PubChem BioAssay (Tox21)
Records with an inconclusive call do not appear. The source made the active and inactive calls. The call rests on the fitted dose curve; in most records, active means well fitted curve in the direction sought with a large enough effect in the repeat runs; inconclusive means weak or mixed curves; inactive means no such curve, though single readings can be large; an effect the other way counts as inactive or inconclusive.

Assays:
[1] = qHTS RealTime-Glo MT Cell Viability Assay in HepG2 cells - 40 hour (AID 1224870); further: nearly all actives have a fitted effect of over 50% in size
In short: (§1)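 HepG2 cells (600/well) mixed with RealTime-Glo MT reagent, settled 5 h at 37 C/5% CO2 before compound addition. Nonlytic NanoLuc luminescence from viable-cell prosubstrate reduction read repeatedly during 40 h treatment at 37 C.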

[2] = A CellTox Green Cytotoxicity Assay to monitor cytotoxicity in HEK293 cells - 40 hour (AID 1224871); further: nearly all actives have a fitted effect of over 45% in size
In short: (§2)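 Seeding of HEK293 cells together with cytotoxicity dye preceded a 5 h incubation at 37 C/5% CO2. Test compounds in DMSO were then added and fluorescence monitored across 40 h.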

[3] = qHTS RealTime-Glo MT Cell Viability Assay in HEK293 cells - 16 hour (AID 1224872); further: top concentration of the series differs between compounds; nearly all actives have a fitted effect of over 50% in size
In short: (§3)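 Quantitative high-throughput screen of the Tox21 10K library in HEK293: cells and RealTime-Glo reagents plated together, compound added at 5 h, luminescence monitored through 40 h at 37 C.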

[4] = qHTS RealTime-Glo MT Cell Viability Assay in HepG2 cells - 8 hour (AID 1224873); further: nearly all actives have a fitted effect of over 55% in size
In short: as §1

[5] = qHTS RealTime-Glo MT Cell Viability Assay in HEK293 cells - 40 hour (AID 1224874); settings: RealTime-Glo luminescence; max response: active compounds read low; further: nearly all actives have a fitted effect of over 50% in size
In short: (§4)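 Tox21 screen in HEK293 using RealTime-Glo MT chemistry, with cells and reagent co-dispensed. Luminescence proportional to viable cell number was captured at intervals during 40 h compound exposure at 37 C.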

[6] = A CellTox Green Cytotoxicity Assay to monitor cytotoxicity in HEK293 cells - 24 hour (AID 1224875); further: series mostly up to about 77 µM; nearly all actives have a fitted effect of over 45% in size
In short: as §2

[7] = A CellTox Green Cytotoxicity Assay to monitor cytotoxicity in HepG2 cells - 16 hour (AID 1224876); further: nearly all actives have a fitted effect of over 45% in size
In short: (§5)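 Nonlytic assay: viable cells exclude the dye, so fluorescence scales with cell death. HepG2 at 600 cells/well, compounds added after 5 h, signal read across 40 h.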

[8] = qHTS RealTime-Glo MT Cell Viability Assay in HepG2 cells - 32 hour (AID 1224877); further: nearly all actives have a fitted effect of over 55% in size
In short: (§6)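 Compound treatment began 5 h after plating HepG2 cells (600/well) with NanoLuc luciferase and prosubstrate. Plates stayed at 37 C for 40 h; luminescence was captured at six time points, 0 h through 40 h.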

[9] = A CellTox Green Cytotoxicity Assay to monitor cytotoxicity in HepG2 cells - 24 hour (AID 1224878); further: nearly all actives have a fitted effect of over 45% in size
In short: as §5

[10] = A CellTox Green Cytotoxicity Assay to monitor cytotoxicity in HepG2 cells - 40 hour (AID 1224879); further: nearly all actives have a fitted effect of over 40% in size
In short: as §5

[11] = qHTS RealTime-Glo MT Cell Viability Assay in HEK293 cells - 0 hour (AID 1224880)
In short: as §4

[12] = A CellTox Green Cytotoxicity Assay to monitor cytotoxicity in HEK293 cells - 32 hour (AID 1224881); further: nearly all actives have a fitted effect of over 40% in size
In short: as §2

[13] = A CellTox Green Cytotoxicity Assay to monitor cytotoxicity in HepG2 cells - 0 hour (AID 1224882); further: nearly all actives have a fitted effect of over 35% in size
In short: as §5

[14] = A CellTox Green Cytotoxicity Assay to monitor cytotoxicity in HepG2 cells - 32 hour (AID 1224883); further: nearly all actives have a fitted effect of over 50% in size
In short: as §5

[15] = A CellTox Green Cytotoxicity Assay to monitor cytotoxicity in HEK293 cells - 8 hour (AID 1224884); further: nearly all actives have a fitted effect of over 35% in size
In short: as §2

[16] = qHTS RealTime-Glo MT Cell Viability Assay in HepG2 cells - 16 hour (AID 1224885); further: nearly all actives have a fitted effect of over 50% in size
In short: as §6

[17] = qHTS RealTime-Glo MT Cell Viability Assay in HEK293 cells - 24 hour (AID 1224886)
In short: as §3

[18] = qHTS RealTime-Glo MT Cell Viability Assay in HEK293 cells - 8 hour (AID 1224887)
In short: as §4

[19] = A CellTox Green Cytotoxicity Assay to monitor cytotoxicity in HEK293 cells - 16 hour (AID 1224888); further: nearly all actives have a fitted effect of over 35% in size
In short: as §2

[20] = qHTS RealTime-Glo MT Cell Viability Assay in HepG2 cells - 0 hour (AID 1224889); further: nearly all actives have a fitted effect of over 50% in size
In short: as §6
On the % scale 0 is the no-effect control and ±100 the full control effect.

COc1cc2c(cc1OC)[C@@H]1CC(=O)[C@@H](CC(C)C)CN1CC2
inactive: outcome [1] | Potency [2] | Potency [3] | outcome [4] | max response [5] -11.9% | outcome [6] | outcome [7] | outcome [8] | outcome [9] | Potency [10] | Potency [11] | Potency [12] | outcome [13] | Potency [14] | Potency [15] | outcome [16] | Potency [17] | Potency [18] | outcome [19] | Potency [20]

CC(=O)OC(C)OC(=O)C(C)c1ccc(-c2ccccc2)c(F)c1 (stereo not given)
inactive: outcome [1] | Potency [2] | Potency [3] | outcome [4] | max response [5] 3.38% | outcome [6] | outcome [7] | outcome [8] | outcome [9] | Potency [10] | Potency [11] | Potency [12] | outcome [13] | Potency [14] | Potency [15] | outcome [16] | Potency [17] | Potency [18] | outcome [19] | Potency [20]

C=C1CC/C=C(\C)CC[C@@H]2[C@@H]1CC2(C)C
inactive: outcome [1] | Potency [2] | Potency [3] | outcome [4] | max response [5] 2.22% | outcome [6] | outcome [7] | outcome [8] | outcome [9] | Potency [10] | Potency [11] | Potency [12] | outcome [13] | Potency [14] | Potency [15] | outcome [16] | Potency [17] | Potency [18] | outcome [19] | Potency [20]

Cc1[nH]cnc1-c1ccc(Cl)cc1
inactive: outcome [1] | Potency [2] | Potency [3] | outcome [4] | max response [5] -3.17% | outcome [6] | outcome [7] | outcome [8] | outcome [9] | Potency [10] | Potency [11] | Potency [12] | outcome [13] | Potency [14] | Potency [15] | outcome [16] | Potency [17] | Potency [18] | outcome [19] | Potency [20]

CCNC(=O)C1CC(C)CCC1C(C)C (stereo not given)
inactive: outcome [1] | Potency [2] | Potency [3] | outcome [4] | max response [5] 2.62% | outcome [6] | outcome [7] | outcome [8] | outcome [9] | Potency [10] | Potency [11] | Potency [12] | outcome [13] | Potency [14] | Potency [15] | outcome [16] | Potency [17] | Potency [18] | outcome [19] | Potency [20]

COP(=O)(OC)OC(c1ccc(Cl)cc1)P(=O)(OC)OC (stereo not given)
inactive: outcome [1] | Potency [2] | Potency [3] | outcome [4] | max response [5] 4.98% | outcome [6] | outcome [7] | outcome [8] | outcome [9] | Potency [10] | Potency [11] | Potency [12] | outcome [13] | Potency [14] | Potency [15] | outcome [16] | Potency [17] | Potency [18] | outcome [19] | Potency [20]

CCCCN
inactive: outcome [1] | Potency [2] | Potency [3] | outcome [4] | max response [5] 9.77% | outcome [6] | outcome [7] | outcome [8] | outcome [9] | Potency [10] | Potency [11] | Potency [12] | outcome [13] | Potency [14] | Potency [15] | outcome [16] | Potency [17] | Potency [18] | outcome [19] | Potency [20]

Cc1cc2cc3c(C)cc(=O)oc3c(C)c2o1
inactive: outcome [1] | Potency [2] | Potency [3] | outcome [4] | max response [5] -18.2% | outcome [6] | outcome [7] | outcome [8] | outcome [9] | Potency [10] | Potency [11] | Potency [12] | outcome [13] | Potency [14] | Potency [15] | outcome [16] | Potency [17] | Potency [18] | outcome [19] | Potency [20]

C[C@@H](O)[C@H]1C(=O)N2C(C(=O)O)=C(SCCN=CN)C[C@H]12
inactive: outcome [1] | Potency [2] | Potency [3] | outcome [4] | max response [5] 2.62% | outcome [6] | outcome [7] | outcome [8] | outcome [9] | Potency [10] | Potency [11] | Potency [12] | outcome [13] | Potency [14] | Potency [15] | outcome [16] | Potency [17] | Potency [18] | outcome [19] | Potency [20]

CC(C)C[C@H](NC(=O)CNC(=O)[C@H](Cc1ccc(O)cc1)NC(=O)[C@H](CO)NC(=O)[C@H](Cc1c[nH]c2ccccc12)NC(=O)[C@H](Cc1cnc[nH]1)NC(=O)[C@@H]1CCC(=O)N1)C(=O)N[C@@H](CCCN=C(N)N)C(=O)N1CCC[C@H]1C(=O)NCC(N)=O (stereo in doubt)
inactive: outcome [1] | Potency [2] | Potency [3] | outcome [4] | max response [5] 12.8% | outcome [6] | outcome [7] | outcome [8] | outcome [9] | Potency [10] | Potency [11] | Potency [12] | outcome [13] | Potency [14] | Potency [15] | outcome [16] | Potency [17] | Potency [18] | outcome [19] | Potency [20]

CCCCNc1ccc(C(=O)OCCN(C)C)cc1
inactive: outcome [1] | Potency [2] | Potency [3] | outcome [4] | max response [5] -3.43% | outcome [6] | outcome [7] | outcome [8] | outcome [9] | Potency [10] | Potency [11] | Potency [12] | outcome [13] | Potency [14] | Potency [15] | outcome [16] | Potency [17] | Potency [18] | outcome [19] | Potency [20]

C=C(C)C(=O)OCC(C)(C)COC(=O)C(=C)C
inactive: outcome [1] | Potency [2] | Potency [3] | outcome [4] | max response [5] 2.01% | outcome [6] | outcome [7] | outcome [8] | outcome [9] | Potency [10] | Potency [11] | Potency [12] | outcome [13] | Potency [14] | Potency [15] | outcome [16] | Potency [17] | Potency [18] | outcome [19] | Potency [20]
